Measured values taken from PubChem BioAssay AID1159580 (chemical genetic matrix, 2015).
The whole screen tested about 5,500 compounds, of which about 2,000 (36%) were called active. Roughly 18% stayed inconclusive and do not appear here. Rule as the data show it: active = normalized growth mostly below about 0.91 (no sharp cut-off); inconclusive = no clear call, values can overlap the other calls; inactive = mostly above about 0.92. This is one part of the list.

Assay: chemical genetic growth profiling, strain panel (AID 1159580);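 also: tested at 20 µM; growth read once vehicle control cultures reached saturation at 30 °C; 1 = growth at the plate median or of vehicle wells; lower values mean less growth of the strain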
Conditions: growth OD

Measured: normalized growth

COc1c(C)c2c(c(C)c1Cl)Oc1c(Cl)c(OC)c(Cl)c(C)c1C(=O)O2
inactive: S. cerevisiae deletion strains, locus YAL013W, strain DEP1, hits give low values 0.992 | S. cerevisiae deletion strains, locus YBR021W, strain FUR4, hits give low values 1.05 | S. cerevisiae deletion strains, locus YBR229C, strain ROT2, hits give low values 1.01 | S. cerevisiae deletion strains, locus YCL029C, strain bik1, hits give low values 1.02 | S. cerevisiae deletion strains, locus YDL035C, strain GPR1, hits give low values 1.01 | S. cerevisiae deletion strains, locus YDL074C, strain BRE1, hits give low values 1 | S. cerevisiae deletion strains, locus YDL101C, strain DUN1, hits give low values 1.01 | S. cerevisiae deletion strains, locus YDL134C, strain PPH21, hits give low values 1.01 | S. cerevisiae deletion strains, locus YDL185W, strain tfp1, hits give low values 1.02 | S. cerevisiae deletion strains, locus YDL192W, strain arf1, hits give low values 1.02 | S. cerevisiae deletion strains, locus YDR101C, strain arx1, hits give low values 1.01 | S. cerevisiae deletion strains, locus YDR150W, strain NUM1, hits give low values 1.02 | S. cerevisiae deletion strains, locus YDR162C, strain NBP2, hits give low values 0.987 | S. cerevisiae deletion strains, locus YDR318W, strain mcm21, hits give low values 1.03 | S. cerevisiae deletion strains, locus YDR388W, hits give low values 1.01 | S. cerevisiae deletion strains, locus YDR502C, strain sam2, hits give low values 1.01 | S. cerevisiae deletion strains, locus YEL061C, strain CIN8, hits give low values 1.01 | S. cerevisiae deletion strains, locus YER110C, hits give low values 1.02 | S. cerevisiae deletion strains, locus YER155C, strain BEM2, hits give low values 1.01 | S. cerevisiae deletion strains, locus YER167W, strain BCK2, hits give low values 1.03 | S. cerevisiae deletion strains, locus YGL078C, strain dbp3, hits give low values 1.01 | S. cerevisiae deletion strains, locus YGL086W, strain mad1, hits give low values 1.02 | S. cerevisiae deletion strains, locus YGL248W, strain PDE1, hits give low values 1.02 | S. cerevisiae deletion strains, locus YGR078C, strain PAC10, hits give low values 1.01 | S. cerevisiae deletion strains, locus YGR135W, strain pre9, hits give low values 1 | S. cerevisiae deletion strains, locus YGR229C, strain SMI1, hits give low values 0.991 | S. cerevisiae deletion strains, locus YGR252W, strain gcn5, hits give low values 1.05 | S. cerevisiae deletion strains, locus YHR030C, strain SLT2, hits give low values 1.02 | S. cerevisiae deletion strains, locus YHR079C, strain IRE1 (second series), hits give low values 1.03 | S. cerevisiae deletion strains, locus YHR094C, strain hxt1, hits give low values 1.01 | S. cerevisiae deletion strains, locus YHR129C, strain ARP1, hits give low values 1.02 | S. cerevisiae deletion strains, locus YHR200W, strain rpn10, hits give low values 1.02 | S. cerevisiae deletion strains, locus YIL066C, strain RNR3, hits give low values 1 | S. cerevisiae deletion strains, locus YIL073C, strain SPO22, hits give low values 1.08 | S. cerevisiae deletion strains, locus YIL125W, strain kgd1, hits give low values 1.02 | S. cerevisiae deletion strains, locus YIR030C, strain dcg1, hits give low values 1.01 | S. cerevisiae deletion strains, locus YJL095W, strain BCK1, hits give low values 1.02 | S. cerevisiae deletion strains, locus YJL134W, strain LCB3, hits give low values 1.01 | S. cerevisiae deletion strains, locus YJL168C, strain set2, hits give low values 1.01 | S. cerevisiae deletion strains, locus YJL187C, strain SWE1 (second series), hits give low values 1.01 | S. cerevisiae deletion strains, locus YJR043C, strain POL32, hits give low values 1.04 | S. cerevisiae deletion strains, locus YJR075W, strain HOC1, hits give low values 1.01 | S. cerevisiae deletion strains, locus YKL009W, strain mrt4, hits give low values 1.03 | S. cerevisiae deletion strains, locus YKL068W, hits give low values 1.01 | S. cerevisiae deletion strains, locus YKL085W, strain MDH1 (second series), hits give low values 1.02 | S. cerevisiae deletion strains, locus YKL085W, strain MDH1, hits give low values 1.02 | S. cerevisiae deletion strains, locus YKL190W, strain CNB1, hits give low values 1.01 | S. cerevisiae deletion strains, locus YKR001C, strain vps1, hits give low values 1.03 | S. cerevisiae deletion strains, locus YLR039C, strain RIC1, hits give low values 1.06 | S. cerevisiae deletion strains, locus YLR058C, strain SHM2, hits give low values 1.02 | S. cerevisiae deletion strains, locus YLR102C, strain apc9, hits give low values 1.01 | S. cerevisiae deletion strains, locus YLR262C, strain YPT6, hits give low values 1.02 | S. cerevisiae deletion strains, locus YLR268W, strain sec22, hits give low values 0.997 | S. cerevisiae deletion strains, locus YLR330W, strain CHS5, hits give low values 1.02 | S. cerevisiae deletion strains, locus YLR342W, strain FKS1 (second series), hits give low values 1.08 | S. cerevisiae deletion strains, locus YLR371W, strain rom2, hits give low values 1.02 | S. cerevisiae deletion strains, locus YLR418C, strain cdc73, hits give low values 0.989 | S. cerevisiae deletion strains, locus YML016C, strain PPZ1, hits give low values 1.01 | S. cerevisiae deletion strains, locus YML032C, strain rad52, hits give low values 1.03 | S. cerevisiae deletion strains, locus YML124C, strain tub3, hits give low values 1.01 | S. cerevisiae deletion strains, locus YMR078C, strain ctf18, hits give low values 1.02 | S. cerevisiae deletion strains, locus YMR223W, strain ubp8, hits give low values 1.03 | S. cerevisiae deletion strains, locus YMR263W, strain SAP30, hits give low values 1.01 | S. cerevisiae deletion strains, locus YMR307W, strain GAS1, hits give low values 1.06 | S. cerevisiae deletion strains, locus YNL067W, strain RPL9B, hits give low values 1.01 | S. cerevisiae deletion strains, locus YNL128W, strain TEP1, hits give low values 0.967 | S. cerevisiae deletion strains, locus YNL153C, strain GIM3, hits give low values 1 | S. cerevisiae deletion strains, locus YNL233W, strain BNI4, hits give low values 1.02 | S. cerevisiae deletion strains, locus YNL250W, strain rad50, hits give low values 1.01 | S. cerevisiae deletion strains, locus YNL271C, strain bni1, hits give low values 1.01 | S. cerevisiae deletion strains, locus YNL298W, strain CLA4, hits give low values 1.03 | S. cerevisiae deletion strains, locus YNL307C, strain MCK1, hits give low values 1.03 | S. cerevisiae deletion strains, locus YNL322C, strain KRE1, hits give low values 1 | S. cerevisiae deletion strains, locus YNR052C, strain pop2, hits give low values 1.02 | S. cerevisiae deletion strains, locus YOL006C, strain TOP1, hits give low values 1.1 | S. cerevisiae deletion strains, locus YOL012C, strain htz1 0.785 | S. cerevisiae deletion strains, locus YOL147C, strain pex11, hits give low values 1.01 | S. cerevisiae deletion strains, locus YOR061W, strain CKA2, hits give low values 1.01 | S. cerevisiae deletion strains, locus YOR069W, strain VPS5, hits give low values 1.02 | S. cerevisiae deletion strains, locus YOR136W, strain idh2, hits give low values 1.02 | S. cerevisiae deletion strains, locus YOR144C, strain elg1, hits give low values 1.01 | S. cerevisiae deletion strains, locus YOR184W, strain ser1, hits give low values 1.05 | S. cerevisiae deletion strains, locus YOR316C, strain cot1, hits give low values 1.02 | S. cerevisiae deletion strains, locus YPL055C, strain LGE1, hits give low values 0.99 | S. cerevisiae deletion strains, locus YPL241C, strain CIN2, hits give low values 1 | S. cerevisiae deletion strains, locus YPR119W, strain clb2, hits give low values 1 | S. cerevisiae deletion strains, locus YPR141C, strain kar3, hits give low values 1.01 | S. cerevisiae deletion strains, locus YPR163C, strain tif3, hits give low values 1.03 | S. cerevisiae deletion strains, locus YPR167C, strain met16, hits give low values 1.01 | S. cerevisiae deletion strains, strain wtn01, hits give low values 1.01 | S. cerevisiae strains, strain wild type, hits give low values 1
